According to PubChem BioAssay (NCI):
The panel holds about 83,000 compounds, 20% with a hit somewhere; the sample as a whole holds those more often.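 Method: cells in 96-well plates; compound added at one concentration; 48 h incubation; percent growth measured; values under 10 scored active.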 A number with no mark means an inactive call. The source made the active and inactive calls.

Each compound was assayed on SK-MEL-28 melanoma (assay: NCI-60 one-dose screen, 48 h (100 = growth as untreated, 0 = no growth, -100 = all killed)). Settings: 10 µM unless noted.
Protocol: Growth inhibition of the SK-MEL-28 human tumor cell line is measured as a screen for anti-cancer activity. Cells are grown in 96 well plates and exposed to the test compound for 48 hours. Compounds are tested at a single concentration, which is 10^-5 M for most compounds. The reported endpoint is percent growth (GI% or GIPRCNT), where numbers from 0 - 100% represent growth inhibition, and numbers from -100% - 0 represent cell death. For example, a value of 40 represents 60% growth inhibition. A value of 0 means no net growth occurred over the course of the experiment. A value of -40 indicates 40% of cells at the beginning of the experiment died by the end of the experiment. A value of -100 means all cells are dead at the end of the experiment.
NCI-60 Human Tumor Cell Lines Screen was performed using the standard one-dose NCI protocol, which is described in more detail at https://dtp.cancer.gov/discovery_development/nci-60/default.htm.
Compounds with GIPRCNT values below 10 were considered active. Activity score was based on GIPRCNT using the following formula: […]
Score is 0 for GIPRCNT values of 100 or above, 50 for GIPRCNT values of 0, and 100 for GIPRCNT values of -100.

SMILES | growth
CS(=O)(=O)c1nccc(-c2c(-c3ccc(F)c(OCCc4ccc(F)cc4)c3)nc3sccn23)n1 | -71.5% (active)
O=C(CCCCCCN1CC(=O)N2[C@@H](c3cc(F)cc(F)c3)c3[nH]c4ccccc4c3C[C@H]2C1=O)NO | 52.7%
COc1cc(C2=NN(C(C)=O)C(c3ccc(N4CCOCC4)cc3)C2)cc(OC)c1OC (stereo not given) | 104%
COc1ccc(S(=O)(=O)n2cc(C=O)c3ccccc32)c(OC)c1 | 83.8%
CS(=O)c1nccc(-c2c(-c3ccc(F)c(OCCc4ccc(F)cc4)c3)nc3sccn23)n1 (stereo not given) | 64.8%
c1ccc(-c2c(-c3ccccc3)[n+](Cc3ccc4ccccc4c3)c(-c3ccccc3)n2Cc2ccc3ccccc3c2)cc1 | -93.3% (active)
O=C1c2c(c3c4cc(Br)ccc4[nH]c3c3ccc4ccccc4c23)C(=O)N1CCN1CCCCC1 | 93.5%
COc1ccc2c(ccn2C(=O)N2c3ccccc3Sc3ccccc32)c1 | 66.4%
Oc1ccc(CSc2nnc(-c3ccncc3)o2)c2cccnc12 | 39.7%
Cn1cc(-c2nn3c(=O)cc(-c4ccccc4)nc3s2)c2cc(F)ccc21 | 45.2%
O=c1cc(-c2ccccc2)nc2sc(-c3c[nH]c4ccc(Br)cc34)nn12 | 93.9%
COc1ccc(Cn2cc3c(c2-c2cc(OC)c(OC)c(OC)c2)CCCc2cnoc2-3)cc1N | 65.9%
O=C(Nc1cccc(Cl)c1)Nc1nc2ccc([N+](=O)[O-])cc2s1 | 0.117% (active)
N#C/C(=C\c1ccc2ccccc2c1)C(=O)Nc1sc2c(c1C#N)CCC2 | 113%
Nc1nc(-c2cccc([N+](=O)[O-])c2)c(N=Nc2ccccc2Cl)s1 | 93.7%
O=C(/C=C1\C=CN(CCCCO)c2ccccc21)n1ccc2ccccc21 | 108%
O=C1Nc2ccc(Cl)cc2/C1=C/c1ccc(OCc2ccc(F)cc2)cc1 | 96.3%
O=C1/C(=C/c2ccc([N+](=O)[O-])cc2)SC(=Nc2ccccc2)N1Nc1ccccc1 | 83%
O=C1[C@H]2Cc3c([nH]c4ccccc34)[C@@H](c3c(Cl)cccc3Cl)N2C(=O)CN1C1CCN(Cc2ccccc2)CC1 | 93.1%
CC1=CC(=O)CC(C)(C)[C@@]1(O)/C=C/C(C)=C\C(=O)O | -34.6% (active)

SMILES | growth
O=C(Nc1cccc(-c2nc(-c3ccc(NC(=O)c4cccs4)cc3Cl)no2)c1)Nc1ccc(NC(=O)C2CC2)c(C(F)(F)F)c1 | -83.3% (active)
CC1CCN(S(=O)(=O)c2ncsc2-c2ccccc2)CC1 | 75.3%
COC1=C(c2ccccc2)C(=O)C(OC)=C(c2ccccc2)C1=O | 117%
Oc1ccc(CSc2nnc(-c3cnccn3)n2-c2ccccc2)c2cccnc12 | 32.5%
CC1(C)CC[C@]2(C(=O)N3CCCNCC3)CC[C@]3(C)C(=CC[C@@H]4[C@@]5(C)CCC(=O)C(C)(C)[C@@H]5CC[C@]43C)[C@H]2C1 | 104%
CS(=O)(=O)c1nccc(-c2c(-c3ccc(F)c(OCc4ccc(F)cc4)c3)nc3sccn23)n1 | 61.6%
CS(=O)(=O)c1nccc(-c2c(-c3ccc(F)c(OCc4ccccc4)c3)nc3sccn23)n1 | 85.9%
C/C=C/[C@@H]1C=C[C@@H]2C[C@H](C)CC[C@H]2[C@]1(C)/C(O)=C1/C(=O)[C@H](CO)N(C)C1=O | 63.2%
Cc1ccc(/C=C/CC(=O)Nc2ccc(C(=O)Nc3ccc(F)cc3N)nc2)cn1 | 25.3%
N#C/C(=C\c1ccc(Cl)cc1Cl)C(N)=O | 112%
CCc1ccc(NC(=O)N[C@@H](Cc2cccc(C)c2)C(=O)N[C@@H]2C(=O)N3CCC[C@H]3C(=O)N3CCCC[C@H]3C(=O)N[C@@H](CO)C(=O)N3C[C@H](C)C[C@H]3C(=O)O[C@H]2C)c(F)c1 | 38.1%
NC(=O)N1N=C(c2cc3ccccc3oc2=O)CC1c1cn(-c2ccccc2)nc1-c1ccc(Cl)cc1 (stereo not given) | 60.1%
COc1cc2c3c(n(CCCN4CCC[C@H]4C(N)=O)c(=O)c2cc1OC)-c1cc2c(cc1C3=O)OCO2 | 52.1%
COc1ccc(/C=C/C(=O)c2nnn(-c3ccc(C(=O)O)cc3)c2C)cc1OC | 107%
COc1ccc2c(C3=C(c4cn(C)c5ccccc45)C(=O)NC3=O)coc2c1 | 65.2%
O=C1c2c(c3c4cccnc4[nH]c3c3ccc4ccccc4c23)C(=O)N1CCN1CCOCC1 | 92.9%
CC(=O)Oc1ccc(CCN2C(=O)CSC2=S)cc1 | 90.6%
CCOC(=O)C1=C(C)Nc2nc3ccccc3n2C1c1ccccc1 (stereo not given) | 109%
O=C(NCCCNc1cc(-c2cn(-c3ccccc3)nc2-c2cccc(O)c2)ccn1)Nc1cc(C(F)(F)F)cc(C(F)(F)F)c1 | 83.7%
O=C(CSc1nnc(-c2ccc(Cl)cc2)n1-c1ccccc1)Nc1ccc(F)cc1 | 95.8%
